Dicer inh = human Dicer pre-microRNA cleavage inhibition | 47,000 tested, 6% active | AID 1347074 | cat-ELCCA pre-miR-21 Dicer processing, chemiluminescence; stronger effect = higher value | z-score at 25 µM; in the data active = z-score above about 3, passing the limit was not always enough;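 also: plate controls were vehicle for no effect and no enzyme for full effect; higher signal means more uncleaved substrate so more Dicer inhibition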
An asterisk follows results filed as active. The full list was thinned out, with hits kept by preference.

SMILES	Dicer inh
O=C(O)CSCC(=O)Nc1ccc(N2CCOCC2)nc1N1CCOCC1	-1.3
O=S(=O)(c1ccc(Cl)cc1)c1cc(O)ccc1O	0.64
NC(=O)c1cc(Oc2ccc(Br)cc2)nc2ccccc12	1.8
COc1ccc(Br)c(C(=O)NN)c1	0
CCOC(=O)C1C(c2cccc(Cl)c2)C(C(=O)OCC)C(O)(C(F)(F)F)NC1(O)C(F)(F)F (centres undefined)	1.9
O=C(Oc1ccc(C2NC(C(=O)O)CS2)cc1)c1ccco1 (centres undefined)	2.5
S=C(NCCn1ccnc1)Nc1ccc(Cl)cc1	0.86
CCOc1cc(C2C(C#N)=C(N)Oc3c2c(C)nn3-c2ccccc2)ccc1O (centres undefined)	-7.3
COc1cc2c(cc1OC)C(c1ccc(F)cc1)C1=C(CC(C)(C)CC1=O)N2 (centres undefined)	2
COc1ccccc1C1Nc2ccccc2-c2nnc(SC)nc2O1 (centres undefined)	-0.54
O=C1C(=O)c2ccccc2C(O)=C1C1CCC(c2ccc(Cl)cc2)CC1 (centres undefined)	-0.03
COc1ccccc1N1C(=O)c2cccc3c(Cl)ccc(c23)C1=O	-1.1
Nc1ccc2nc(SCC(=O)c3ccc(Br)cc3)sc2c1	-0.08
COc1cc2nc(-c3ccccc3)oc(=O)c2cc1OC	-0.18
O=C(NCc1cccnc1)c1cc2nc(-c3cccs3)cc(C(F)(F)F)n2n1	0.25
COc1ccccc1Nc1n[nH]c(C)c1[N+](=O)[O-]	1.9
Cc1nc(-c2ccc(C(F)(F)F)cc2)sc1Br	18*
O=S(=O)(c1ccc(NC(=S)N/N=C/c2ccccc2)cc1)N1CCCCC1	2.3
Oc1ccc2ccccc2c1C1Nc2cccc3cccc1c23 (centres undefined)	-2.6
Nc1c(C(=O)c2ccc([N+](=O)[O-])cc2)sc(Nc2ccccc2)c1-c1nc2ccccc2[nH]1	6.4
Fc1ccc(CNCc2ccncc2)cc1	1.6
CCCCCCCCC(=O)Nc1nc2c(s1)CCc1cc(OC)ccc1-2	-0.7
COc1c(Br)cc([N+](=O)[O-])c(OC)c1C(=O)NC(=O)Nc1cc(C(F)(F)F)cc(C(F)(F)F)c1	4.2*
Cc1cc(=O)oc2cc(NC(=O)CCC(=O)O)ccc12	0.31
CCN1C(=O)C2(/C(=C(/O)c3ccc4c(c3)CC(C)O4)C(=O)C(=O)N2CCN(C)C)c2ccccc21 (centres undefined)	-1.6
SMILES	Dicer inh
Cc1onc(-c2ccccc2)c1C(=O)NNC(=O)c1ccc(-n2c(C)ccc2C)cc1	3.1*
C=CCN1C(=O)C2(/C(=C(/O)c3ccc(Cl)cc3)C(=O)C(=O)N2CC2CCCO2)c2ccccc21 (centres undefined)	0.42
CSC(=NCc1ccco1)Nc1ccc(C)cc1C	4.1*
O=C1CC(c2ccc(Cl)cc2)Cc2nc(N3CCc4ccccc4C3)ncc21 (centres undefined)	-1.5
Cc1c(S(=O)(=O)c2ccccn2)c(N)n(Cc2ccccc2Cl)c1C	-0.52
Cc1onc(-c2c(Cl)cccc2Cl)c1C(=O)NC(C)(C)CC(C)(C)C	0.53
O=C(Nc1ccc(N2CCOCC2)cc1)c1cc2cc(Cl)ccc2[nH]1	4*
CCOC(=O)c1c(/N=C/C2=C(O)C(c3ccccc3)CCC2=O)sc(C)c1C (centres undefined)	-0.33
Nc1cscc1S(=O)(=O)c1ccccc1	-2.7
CSc1sc(C(=O)NNS(=O)(=O)c2ccccc2C(F)(F)F)c2c1C(O)CCC2 (centres undefined)	-1.7
CCOc1cc(C(Nc2ccccn2)c2ccc3cccnc3c2O)ccc1O (centres undefined)	11
COc1c(NC(=O)N(C)C)csc1Cl	0.6
CCC(C)C(C(=O)O)N1C(=O)NC2NC(=O)NC21 (centres undefined)	1.2
N#Cc1c(Oc2ccccc2)ccc([N+](=O)[O-])c1Oc1ccccc1	1.8
O=S(=O)(c1cc(C(F)(F)F)cc(C(F)(F)F)c1)N1CCc2c([nH]c3ccccc23)C1C(F)(F)F (centres undefined)	3.5*
CN1CCc2cc(Cl)c(O)cc2[C@@H](c2ccccc2)C1	0.58
c1ccc2[nH]c(CN3CCN(c4ncnc5sc6c(c45)CCCC6)CC3)nc2c1	-0.71
C=CCN1C(=O)C(=O)c2cc(C)ccc21	-0.78
Cc1ccc(C(c2ccc(C)o2)c2ccccc2O)o1	5.3*
Cc1ccc(N(CC2=NCCN2)c2cccc(O)c2)cc1	0.38
O=C(O)c1cc(-c2cc(C(=O)O)c3ccccc3n2)nc2ccccc12	0.45
NC(=S)N/N=C/c1cc2c(s1)-c1cc(Cl)ccc1OC2	5
Cn1c(SCC(=O)c2ccc(Cl)cc2)nnc1SCC(=O)c1ccc(Cl)cc1	-0.58
CSc1ccc(/C=C/c2nc(=O)c3ccccc3o2)cc1	1.2
Cc1cccc(C)c1NC(=S)N(CCC#N)Cc1ccccc1	0.93
SMILES	Dicer inh
CCOc1ccc(-c2nc(C#N)c(N3CC(C)OC(C)C3)o2)cc1 (centres undefined)	0.5
CCn1c(N)c(C(=O)NCc2cccnc2)sc1=S	-0.23
O=c1[nH]nc(-c2ccc(F)cc2)cc1Cc1cn(Cc2ccccc2)c2ccc([N+](=O)[O-])cc12	0.07
CCOC(=O)c1c(C)noc1-c1csc(Nc2c(C)cc(C)cc2C)n1	0.39
CS(=O)(=O)c1sc(Br)c2c1C(=O)CCC2	4.4*
COc1cc(SC)ccc1C(=O)Nc1nc2ccc(S(C)(=O)=O)cc2s1	1.6
Cc1ccc2ccc(C(Nc3ccccn3)c3ccc(N(C)C)cc3)c(O)c2n1 (centres undefined)	4.4*
Oc1ccc2ncccc2c1C(Nc1ccccn1)c1ccc(Cl)cc1 (centres undefined)	1.5
O=c1nc(-c2cccs2)n(-c2ccccc2)[nH]1	0.17
O=c1nc(/C=C/c2ccc(-c3cccc(F)c3)o2)cc(C(F)(F)F)[nH]1	3.1*
CCN(CC)CCCC(C)Nc1nc(C)nc2ccccc12 (centres undefined)	4.3*
CCOC(=O)C1=C(C)Nc2nnnn2C1c1ccccc1Cl (centres undefined)	0.19
CC(C)C(=O)NC(c1ccco1)c1ccc2cccnc2c1O (centres undefined)	12
COC(=O)c1ccc(C2C(C(=O)OC(C)C)=C(C)NC3=C2C(=O)CCC3)cc1 (centres undefined)	1
CN(C)S(=O)(=O)c1ccc(C(=O)Nc2nnc(-c3ccc(Br)cc3)s2)cc1	3.2*
COc1ccc(-c2c(C)nn3c(C)cc(C)nc23)cc1OC	4.8*
CC1=C(C(=O)OC2CCCCC2)C(c2ccc(O)cc2)C2=C(CCCC2=O)N1 (centres undefined)	-0.58
Cc1ccc(C(=O)/C=C/S/C=C/C(=O)c2ccc(C)cc2)cc1	-1.9
COc1cccc(=O)c2c(C)n(-c3ccc(C(=O)O)cc3)c(C)c12	2.1
NS(=O)(=O)c1ccc(Nc2nc(-c3cccnc3)cs2)cc1	1.4
CCOC(=O)CSc1nc(Nc2ccc(OC)cc2)c2cnc(N(CC)CC)nc2n1	-0.87
CCOC(=O)c1nnc(/C=C(\O)c2cccs2)c(=O)[nH]1	0.2
CCOC(=O)c1c(Nc2ccc(Br)cc2C)n[nH]c1C	0.18
O=C(Nc1ccc(COc2ccccc2)cc1)Oc1ccccc1N1CCOCC1	0.88
CCOc1ccc(C2Nn3c(C)nnc3SC2C(=O)NCC2CCCO2)cc1 (centres undefined)	3.4*
COC(=O)C1SCCN1S(=O)(=O)c1ccc(Cl)cc1 (centres undefined)	0.26
COc1ccc(CNCC2(O)CCOC(C)(C)C2)cc1 (centres undefined)	3.6*
CSc1nc2c(c(=O)n1C)C1(CCCC1)Cc1ccccc1-2	4.2*
CCOc1ccc(NC(=S)NC(c2ccccc2)c2ccccc2)cc1	-0.48

Screens deposited in PubChem by Center for Chemical Genomics, University of Michigan.
